Holding throughout (design): scale not given: direction of the effect not stated beside the values
Test [1] deals with Protein translocase subunit SecA (Escherichia coli (strain K12)) (UniProt P10408). Nature of the test: Assay to Identify E. coli SecA ATPase Inhibitors. In kind it is functional. Conditions: 30 µM.
Test [2] has as its target T1, Ubiquitin-activating enzyme e1, putative (Leishmania donovani (strain BPK282A1)) (UniProt E9BSI1).
T1 sequence (whole entry): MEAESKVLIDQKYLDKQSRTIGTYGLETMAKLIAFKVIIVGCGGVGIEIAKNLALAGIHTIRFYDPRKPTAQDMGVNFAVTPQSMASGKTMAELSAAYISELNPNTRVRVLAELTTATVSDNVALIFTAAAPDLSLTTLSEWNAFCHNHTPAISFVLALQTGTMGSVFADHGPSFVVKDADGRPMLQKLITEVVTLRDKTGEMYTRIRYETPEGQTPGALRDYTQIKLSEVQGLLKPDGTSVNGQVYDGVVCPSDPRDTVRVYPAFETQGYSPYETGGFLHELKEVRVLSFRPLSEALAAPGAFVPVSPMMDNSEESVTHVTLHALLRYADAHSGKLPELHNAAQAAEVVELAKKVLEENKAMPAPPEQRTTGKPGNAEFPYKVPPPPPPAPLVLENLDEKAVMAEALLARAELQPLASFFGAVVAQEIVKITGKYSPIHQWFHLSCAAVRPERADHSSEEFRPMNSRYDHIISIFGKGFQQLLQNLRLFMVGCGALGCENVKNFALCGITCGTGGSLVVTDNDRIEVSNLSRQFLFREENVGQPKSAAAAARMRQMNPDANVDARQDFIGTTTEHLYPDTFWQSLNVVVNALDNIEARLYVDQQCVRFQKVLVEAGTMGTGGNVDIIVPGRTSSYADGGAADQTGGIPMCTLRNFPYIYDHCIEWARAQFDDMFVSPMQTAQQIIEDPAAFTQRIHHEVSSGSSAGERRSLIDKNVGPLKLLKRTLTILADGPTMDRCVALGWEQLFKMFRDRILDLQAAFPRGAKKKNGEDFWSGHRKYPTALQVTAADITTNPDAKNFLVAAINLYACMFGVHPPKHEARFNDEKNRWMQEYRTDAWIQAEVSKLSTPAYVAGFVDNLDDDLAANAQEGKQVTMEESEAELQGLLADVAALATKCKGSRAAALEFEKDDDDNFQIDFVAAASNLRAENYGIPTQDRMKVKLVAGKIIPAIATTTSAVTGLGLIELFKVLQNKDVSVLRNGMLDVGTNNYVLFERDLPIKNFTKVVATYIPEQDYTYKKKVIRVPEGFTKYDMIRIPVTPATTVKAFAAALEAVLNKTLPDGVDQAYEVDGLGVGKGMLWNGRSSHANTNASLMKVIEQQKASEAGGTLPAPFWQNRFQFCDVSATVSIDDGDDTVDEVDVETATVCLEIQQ
Nature of the test: Leishmania donovani Ubiquitin Activating Enzyme (LdE1). The settings on record: 30 µM. In kind it is functional.

In test [3] the target is AMP-activated protein kinase, AMPK (Homo sapiens) (UniProt P54646+O43741+P54619+Q9UGJ0+Q9Y478+Q13131+Q9UGI9). The test is described as follows: AMP-dependent Kinase enzyme assay. An in vitro enzyme assay that detects ADP turnover that is directly proportional to AMPK activity. This uses naive AMPK that is activated during the assay with MK-8722. Conditions: 30 µM. In kind it is functional.

Test [4] has as its target Sialic acid-binding Ig-like lectin 9 (Homo sapiens) (UniProt Q9Y336). Nature of the test: Hs-Siglec9 ALPHAscreen SOP 20170721. The settings on record: 10 µM.
For another test, the system named is Trypanosoma cruzi. Nature of the test: Trypanosoma cruzi phosphomannomutase and mannose-1-phosphate guanylyltransferase assay. The class given is functional. Conditions: 10 µM.
The target of test [5] is T2, Arginase-2, mitochondrial (Homo sapiens) (UniProt P78540).
T2 sequence (whole entry): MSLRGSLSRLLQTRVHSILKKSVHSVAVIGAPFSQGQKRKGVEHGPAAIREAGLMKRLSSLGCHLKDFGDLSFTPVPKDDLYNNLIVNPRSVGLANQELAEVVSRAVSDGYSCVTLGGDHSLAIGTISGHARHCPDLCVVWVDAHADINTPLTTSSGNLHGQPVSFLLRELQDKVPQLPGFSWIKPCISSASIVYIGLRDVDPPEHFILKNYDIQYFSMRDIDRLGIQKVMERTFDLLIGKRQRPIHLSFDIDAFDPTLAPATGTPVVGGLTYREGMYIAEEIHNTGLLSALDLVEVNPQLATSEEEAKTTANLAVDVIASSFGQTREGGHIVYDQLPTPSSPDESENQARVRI
The test is described as follows: in vitro enzyme assay to detect the production of urea directly proportional to the activity of Arginase II. Note: in the data most compounds retested in dose-response had high values. The settings on record: 33.3 µM. The class given is functional.

In test [6] the target is T3, Proteasome subunit beta (Trypanosoma cruzi) (UniProt O96673).
T3 sequence (whole entry): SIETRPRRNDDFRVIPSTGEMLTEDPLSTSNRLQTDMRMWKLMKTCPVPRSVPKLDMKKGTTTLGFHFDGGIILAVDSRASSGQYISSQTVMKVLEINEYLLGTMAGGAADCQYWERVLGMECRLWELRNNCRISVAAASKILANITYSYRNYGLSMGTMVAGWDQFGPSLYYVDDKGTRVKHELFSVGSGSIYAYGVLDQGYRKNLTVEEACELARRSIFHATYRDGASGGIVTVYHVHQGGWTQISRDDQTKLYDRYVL
Nature of the test: Trypanosoma cruzi proteasome chymotrypsin-like activity (TcProtChymo) assay. Note: in the data most compounds retested in dose-response had high values. The class given is functional. Conditions: 9.37 µM.

A further test is filed under the species Homo sapiens. The test is described as follows: To identify inhibition of the IFN signalling (Jak-Stat) pathway via expression of an eGFP reporter gene under the control of an IFN-stimulated response element (ISRE) containing MxA promoter. Conditions: 30 µM. In kind it is functional.
Test [7] concerns the target T4, Tyrosyl-tRNA synthetase, putative (Trypanosoma cruzi (strain CL Brener)) (UniProt Q4DSP6).
T4 sequence (whole entry): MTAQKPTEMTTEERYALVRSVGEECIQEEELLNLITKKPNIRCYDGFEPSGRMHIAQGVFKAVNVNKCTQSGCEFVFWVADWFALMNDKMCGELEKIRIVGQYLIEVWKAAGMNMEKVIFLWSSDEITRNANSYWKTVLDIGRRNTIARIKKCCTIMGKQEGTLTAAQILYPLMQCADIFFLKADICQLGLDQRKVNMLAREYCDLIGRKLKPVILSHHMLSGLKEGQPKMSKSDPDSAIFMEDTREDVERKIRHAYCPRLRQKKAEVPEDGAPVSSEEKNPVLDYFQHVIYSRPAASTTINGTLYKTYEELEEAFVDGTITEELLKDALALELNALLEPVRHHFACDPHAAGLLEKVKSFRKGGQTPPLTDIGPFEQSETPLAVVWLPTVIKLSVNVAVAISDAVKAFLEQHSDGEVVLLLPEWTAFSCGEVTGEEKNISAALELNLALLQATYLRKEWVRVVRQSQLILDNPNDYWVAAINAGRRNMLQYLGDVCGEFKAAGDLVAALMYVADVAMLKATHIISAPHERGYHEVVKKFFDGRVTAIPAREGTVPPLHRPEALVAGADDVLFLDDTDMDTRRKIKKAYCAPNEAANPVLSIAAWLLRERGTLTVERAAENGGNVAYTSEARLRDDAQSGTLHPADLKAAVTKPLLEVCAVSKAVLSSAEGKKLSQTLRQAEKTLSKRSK
The test is described as follows: Trypanosoma cruzi tyrosyl tRNA synthetase (TcYRS) _High Tyrosine SOP. Note: in the data most compounds retested in dose-response had high values. In kind it is functional. The settings on record: 30 µM.

The target of test [8] is T4, Tyrosyl-tRNA synthetase, putative (Trypanosoma cruzi (strain CL Brener)). The test is described as follows: Trypanosoma cruzi tyrosyl tRNA synthetase (TcYRS) SOP. Conditions: 30 µM. In kind it is functional.
The target in test [9] is Chromo domain-containing protein 1 (Saccharomyces cerevisiae (strain ATCC 204508 / S288c) (Baker's yeast)) (UniProt P32657). The test is described as follows: ScCHD-1 Enzyme Inhibition Assay. Note: in the data most compounds retested in dose-response had high values. In kind it is functional. Conditions: 30 µM.

Here are results for eleven compounds from ChEMBL document CHEMBL3988442, “University of Dundee, Small-Polar-MMV Screening Library” (2021).

For some of these results: Entries with a potency or affinity are not part of this list.

Sequence of Sialic acid-binding Ig-like lectin 9 (Homo sapiens) (Q9Y336 whole entry): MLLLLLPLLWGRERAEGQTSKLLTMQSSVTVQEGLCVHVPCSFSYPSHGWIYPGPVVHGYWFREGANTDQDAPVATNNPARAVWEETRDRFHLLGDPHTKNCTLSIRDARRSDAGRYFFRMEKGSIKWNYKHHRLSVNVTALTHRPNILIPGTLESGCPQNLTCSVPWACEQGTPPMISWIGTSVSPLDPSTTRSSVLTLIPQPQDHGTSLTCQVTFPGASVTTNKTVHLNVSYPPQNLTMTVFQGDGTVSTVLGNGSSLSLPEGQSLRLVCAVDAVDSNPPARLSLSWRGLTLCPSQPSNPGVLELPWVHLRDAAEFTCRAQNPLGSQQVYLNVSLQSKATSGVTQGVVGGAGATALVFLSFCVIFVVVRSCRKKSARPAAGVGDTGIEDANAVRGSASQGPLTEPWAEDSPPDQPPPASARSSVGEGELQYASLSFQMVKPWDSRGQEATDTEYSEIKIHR
Sequence of Protein translocase subunit SecA (Escherichia coli (strain K12)) (P10408 whole entry): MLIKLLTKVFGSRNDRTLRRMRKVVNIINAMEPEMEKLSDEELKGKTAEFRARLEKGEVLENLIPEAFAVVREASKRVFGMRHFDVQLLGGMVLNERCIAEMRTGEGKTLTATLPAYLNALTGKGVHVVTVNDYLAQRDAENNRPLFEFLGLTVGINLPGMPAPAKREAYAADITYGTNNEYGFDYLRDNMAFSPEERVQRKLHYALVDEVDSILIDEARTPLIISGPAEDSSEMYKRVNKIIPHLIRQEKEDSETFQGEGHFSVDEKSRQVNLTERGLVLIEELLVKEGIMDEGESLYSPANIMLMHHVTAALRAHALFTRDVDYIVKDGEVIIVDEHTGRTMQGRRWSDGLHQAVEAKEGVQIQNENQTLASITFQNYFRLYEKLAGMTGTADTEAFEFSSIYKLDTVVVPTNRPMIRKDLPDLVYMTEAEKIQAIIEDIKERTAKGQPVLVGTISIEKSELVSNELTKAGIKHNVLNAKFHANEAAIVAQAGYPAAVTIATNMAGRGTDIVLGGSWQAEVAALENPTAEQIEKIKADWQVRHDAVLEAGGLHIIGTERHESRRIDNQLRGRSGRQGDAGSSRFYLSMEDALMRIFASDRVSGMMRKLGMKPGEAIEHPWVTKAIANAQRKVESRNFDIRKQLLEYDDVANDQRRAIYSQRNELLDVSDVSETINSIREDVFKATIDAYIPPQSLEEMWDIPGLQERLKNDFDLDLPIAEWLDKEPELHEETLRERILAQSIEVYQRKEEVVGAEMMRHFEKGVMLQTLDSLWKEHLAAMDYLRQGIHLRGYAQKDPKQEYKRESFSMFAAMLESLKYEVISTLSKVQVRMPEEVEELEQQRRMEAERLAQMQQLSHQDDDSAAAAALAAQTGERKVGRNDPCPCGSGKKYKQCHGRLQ
Sequence of Chromo domain-containing protein 1 (Saccharomyces cerevisiae (strain ATCC 204508 / S288c) (Baker's yeast)) (P32657 whole entry, the tested form may be a part): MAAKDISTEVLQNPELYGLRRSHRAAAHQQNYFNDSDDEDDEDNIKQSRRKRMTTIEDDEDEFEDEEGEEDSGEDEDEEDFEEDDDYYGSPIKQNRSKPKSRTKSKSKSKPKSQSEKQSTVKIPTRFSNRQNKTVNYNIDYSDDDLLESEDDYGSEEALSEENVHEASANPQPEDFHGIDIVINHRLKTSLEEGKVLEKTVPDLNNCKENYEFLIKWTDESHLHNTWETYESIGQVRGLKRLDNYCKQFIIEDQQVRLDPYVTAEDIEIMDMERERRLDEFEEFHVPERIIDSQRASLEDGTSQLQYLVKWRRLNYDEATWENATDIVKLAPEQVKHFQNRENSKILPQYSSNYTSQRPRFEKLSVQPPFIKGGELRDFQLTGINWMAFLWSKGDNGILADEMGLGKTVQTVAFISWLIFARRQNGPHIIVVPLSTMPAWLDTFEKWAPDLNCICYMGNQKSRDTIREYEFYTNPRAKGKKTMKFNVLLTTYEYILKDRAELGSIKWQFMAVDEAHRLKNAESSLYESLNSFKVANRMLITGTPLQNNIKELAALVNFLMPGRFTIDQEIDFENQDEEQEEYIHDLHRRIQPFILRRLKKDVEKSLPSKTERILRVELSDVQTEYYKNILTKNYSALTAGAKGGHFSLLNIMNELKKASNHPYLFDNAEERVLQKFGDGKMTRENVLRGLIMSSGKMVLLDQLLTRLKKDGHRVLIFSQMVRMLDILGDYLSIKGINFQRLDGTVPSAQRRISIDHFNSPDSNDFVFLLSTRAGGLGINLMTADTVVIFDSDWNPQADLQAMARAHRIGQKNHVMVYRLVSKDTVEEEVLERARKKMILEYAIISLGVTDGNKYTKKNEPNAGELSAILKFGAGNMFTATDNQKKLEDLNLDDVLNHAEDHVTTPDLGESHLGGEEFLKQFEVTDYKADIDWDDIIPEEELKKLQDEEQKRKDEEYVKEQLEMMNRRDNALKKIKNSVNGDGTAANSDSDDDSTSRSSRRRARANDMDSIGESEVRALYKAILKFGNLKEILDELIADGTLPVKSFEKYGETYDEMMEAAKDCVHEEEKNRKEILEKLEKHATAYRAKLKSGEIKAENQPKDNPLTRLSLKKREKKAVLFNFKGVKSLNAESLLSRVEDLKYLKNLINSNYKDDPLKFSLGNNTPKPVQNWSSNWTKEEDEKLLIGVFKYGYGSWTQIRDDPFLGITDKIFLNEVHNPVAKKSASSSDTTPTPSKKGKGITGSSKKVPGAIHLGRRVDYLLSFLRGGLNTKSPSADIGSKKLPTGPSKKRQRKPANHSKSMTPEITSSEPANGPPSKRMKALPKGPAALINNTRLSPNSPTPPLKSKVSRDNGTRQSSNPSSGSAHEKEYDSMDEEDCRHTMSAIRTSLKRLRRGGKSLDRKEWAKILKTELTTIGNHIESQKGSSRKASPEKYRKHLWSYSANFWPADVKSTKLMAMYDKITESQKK

With `CCc1noc(CN2CCN(C(=O)N(C)C)CC2)n1`, the Percent Effect in [1] was -5.22%; in test [2], -2.53%; in test [3], 7.62%; in test [4], 3.9%; in the test with Trypanosoma cruzi, -5.38%; in [5] it was 0.38%. The Percent Effect is 4.83% in [6]; 23.4% in the test listed under Homo sapiens; -5.42% in [7]; -16.5% in test [8]; -4.89% in test [9].
Take `COc1ccc(C2CCCCCN2S(=O)(=O)N(C)C)cc1` (stereo unspecified): the Percent Effect in test [1] was -0.837%; in test [2] it was 12.5%; in [3] it was -11.6%; in test [4], 10.4%; in the test with Trypanosoma cruzi, -0.291%; in test [5], 18.1%. The Percent Effect in [6] is 12.5%; in the test filed under Homo sapiens, 6.25%; in test [7], 2.1%; in test [8], 5.13%; in test [9], -3.74%.
Consider `CCN(CC)c1ccc(-c2nc(-c3cccc(OC)c3OC)no2)cn1`, for which the Percent Effect is -3.58% in test [1]; 8% in test [2]; -0.0158% in test [3]; 12.2% in test [4]; 6.52% with Trypanosoma cruzi; 17.2% in [5]. Further, the Percent Effect is 0.349% in test [6]; 10.7% in the test filed under Homo sapiens; 1.64% in test [7]; -8.64% in [8]; -2.98% in test [9].
As to `CN(C(=O)Cn1nc(-c2ccc(F)cc2)oc1=O)C1CCS(=O)(=O)C1` (stereo unspecified), the Percent Effect in [1] was 0.314%; in test [2], 20.8%; in test [3], -6.94%; in test [4], 6.92%; in the test with Trypanosoma cruzi it was 0.291%; in test [5], 0%. Moreover, the Percent Effect in test [6] is 19.3%; in the test filed under Homo sapiens, 13.6%; in test [7] it was 2.1%; in test [8], 10.3%; in [9], -6.7%.
As for `CC(C)c1n[nH]c(C2CN(C(=O)CCn3ccccc3=O)CCO2)n1` (stereo unspecified), the Percent Effect in test [1] was -3.88%; in test [2], 1.27%; in test [3], 3.8%; in [4], -2.89%; with Trypanosoma cruzi, -3.18%; in [5], -2.37%. Also, the Percent Effect in [6] is 2.92%; in the test listed under Homo sapiens it was -3.42%; in [7] it was 3.12%; in test [8] it was 7.59%; in [9], -5.25%.
For the compound `CNC(=O)c1cccc(NC(=O)Cn2nc(-c3cccs3)oc2=O)c1`, the Percent Effect was -8.44% in test [1]; 13.5% in test [2]; 133% in test [3]; 18.8% in test [4]; 9.38% in the test on Trypanosoma cruzi; -0.924% in test [5]. The Percent Effect in test [6] is 4.13%; in the test filed under Homo sapiens, -0.599%; in test [7], 6.93%; in test [8], 13.4%; in test [9] it was -2.88%.
In the case of `CC(=O)N1CCN(Cc2nnc(C(C)(C)C)o2)CC1`, the Percent Effect in [1] is 0.446%; in [2], 5.41%; in test [3], -5.16%; in test [4], -0.469%; with Trypanosoma cruzi, -0.772%; in test [5] it was 2.86%. Moreover, the Percent Effect in test [6] was 14.3%; in the test filed under Homo sapiens, 7.35%; in test [7], 1.59%; in test [8], 9.76%; in test [9] it was -3.99%.
Consider `CSc1ccc(S(=O)(=O)N2CCCCC2CCNC(C)=O)cc1` (stereo unspecified), for which the Percent Effect in test [1] was 0.287%; in [2], 11%; in [3] it was -3.42%; in test [4], 4.24%; in the test on Trypanosoma cruzi, 1.59%; in [5], 1.6%. Moreover, the Percent Effect in test [6] is 14.8%; in the test filed under Homo sapiens it was 9.17%; in test [7], 7.29%; in test [8] it was 16.1%; in test [9] it was -5.63%.
Consider `O=C(c1ccn(-c2ccccc2Cl)n1)N1CCSCC1`, for which the Percent Effect in test [1] is -4.68%; in test [2] it was 8.11%; in [3] it was 1.31%; in test [4], 12.9%; with Trypanosoma cruzi, -6.55%; in test [5], 1.74%. In addition, the Percent Effect in [6] was 3.69%; in the test listed under Homo sapiens it was 20.1%; in [7] it was 0%; in test [8], 11.1%; in test [9], -3.09%.
For `COCC(=O)NCc1cc(=O)n2c(n1)CN(CC1CCOC1)CCC2` (stereo unspecified), the Percent Effect is 0.158% in test [1]; 13.5% in test [2]; 2.63% in test [3]; -10.2% in [4]; 0.0978% in the test with Trypanosoma cruzi; -2.23% in test [5]. Besides, the Percent Effect in test [6] was 8.12%; in the test filed under Homo sapiens it was 8.83%; in test [7], -1.08%; in test [8] it was 12.8%; in test [9], -2.53%.
For the compound `Cc1csc(N2CCCN(Cc3noc(C)n3)CC2)n1`, the Percent Effect in test [1] is -2.54%; in test [2], 3.8%; in test [3] it was -4.18%; in test [4], 0.549%; in the test with Trypanosoma cruzi it was 2.36%; in [5], -7.1%. The Percent Effect in test [6] is 15.9%; in the test filed under Homo sapiens, 11.2%; in test [7] it was 5.21%; in test [8], 7.59%; in test [9], -16%.
